# For some of these results: Results with a measured potency or affinity are listed apart. Active and inactive are the calls of the source. How the calls were made is not given here.
# Conditions: Ebola virus entry assay, green fluorescence channel
# Wherever efficacy is given: 0% is about no effect.
row,Structure (SMILES),efficacy
1,NCCNCCNCCN,15% (inactive)
2,COc1ccc(O)cc1,18.3% (inactive)
3,CC(C)Cc1ccc(C(C)C(=O)O)cc1 (stereo not given),17.8% (inactive)
4,C[C@]12CCC(=O)C=C1CC[C@@H]1[C@@H]2[C@@H](O)C[C@@]2(C)[C@H]1CC[C@]2(O)C(=O)COC(=O)CCC(=O)O,-14% (inactive)
5,CC(CCc1ccc2c(c1)OCO2)NN (stereo not given),17.5% (inactive)
6,COc1cc(C=O)ccc1O,-12.7% (inactive)
7,Cc1cc(=O)[nH]c(=S)[nH]1,-11.2% (inactive)
8,CCCC(CCC)(C(=O)OCC)C(=O)OCC,21% (inactive)
9,Cc1ccc(S(=O)(=O)NC(=O)NC2CCCCCCC2)cc1,-10.6% (inactive)
10,CCCCCC[C@@H](CCC)C(=O)O,13.6% (inactive)
11,CCCCCCCCCCCCCCCCCCO,-11.3% (inactive)
12,Cc1cc(C(C#N)c2ccc(Cl)cc2)c(Cl)cc1NC(=O)c1cc(I)cc(I)c1O (stereo not given),-32.3% (inactive)
13,NS(=O)(=O)c1cc(C(=O)NN2C[C@H]3[C@H]4CCC(C4)[C@H]3C2)ccc1Cl,-15.5% (inactive)
14,CCCCOC(=O)c1ccc(N)cc1,12.8% (inactive)
15,N#C[C@H]1C[C@H]2C[C@@H]2N1C(=O)[C@@H](N)C12CC3CC(CC(O)(C3)C1)C2,-19.1% (inactive)
16,CC(=O)OCC1=C(C(=O)O)N2C(=O)[C@@H](NC(=O)Cc3cccs3)[C@H]2SC1,-9.53% (inactive)
17,O=C(O)Cc1ccc(-c2ccccc2)cc1,14.2% (inactive)
18,O=C(NCC(O)CO)c1c(I)c(C(=O)NCC(O)CO)c(I)c(N(CCO)C(=O)CO)c1I (stereo not given),35.5% (inactive)
19,OCCc1ccccc1,36.8% (inactive)
20,Cc1cc(C)c(NC(=O)CN(CC(=O)O)CC(=O)O)c(C)c1Br,7.04% (inactive)
21,COc1ccc(-c2cc(=O)c3c(O)cc(O[C@@H]4O[C@H](CO[C@@H]5O[C@@H](C)[C@H](O)[C@@H](O)[C@H]5O)[C@@H](O)[C@H](O)[C@H]4O)cc3o2)cc1O,-6.57% (inactive)
22,N#CC1(c2ccc(F)cc2)CCC(=O)CC1,28.6% (inactive)

# Conditions: Ebola virus entry assay, blue channel fluorescence
row,Structure (SMILES),outcome
1,O=C(O)c1cc(=O)c2ccccc2o1,inactive
2,CC(=O)OCC[N+](C)(C)C,inactive
3,CN1Cc2cc(C(=O)N3CCC(C4CCNCC4)CC3)ccc2NC(CC(=O)O)C1=O (stereo not given),inactive
4,N[C@@H](COP(=O)(O)O)C(=O)O,inactive
5,CN1CCN(CC(=O)N2c3ccccc3C(=O)Nc3cccnc32)CC1,inactive
6,CCC(Cc1c(I)cc(I)c(N)c1I)C(=O)O (stereo not given),inactive
7,Clc1cccc(C(c2ccc3nc[nH]c3c2)n2ccnc2)c1 (stereo not given),inactive
8,CCCCCCCCCCCC(=O)[O][Sn]([CH2]CCC)([CH2]CCC)[O]C(=O)CCCCCCCCCCC,inactive
9,CC(CCc1ccc2c(c1)OCO2)NN (stereo not given),inactive
10,CCCC(CCC)(C(=O)OCC)C(=O)OCC,inactive
11,Cc1ccc(S(=O)(=O)NC(=O)NC2CCCCCCC2)cc1,inactive
12,CCCCCC[C@@H](CCC)C(=O)O,inactive
13,Cc1cc(C(C#N)c2ccc(Cl)cc2)c(Cl)cc1NC(=O)c1cc(I)cc(I)c1O (stereo not given),inactive
14,NS(=O)(=O)c1cc(C(=O)NN2C[C@H]3[C@H]4CCC(C4)[C@H]3C2)ccc1Cl,inactive
15,CC(=O)OCC1=C(C(=O)O)N2C(=O)[C@@H](NC(=O)Cc3cccs3)[C@H]2SC1,inactive
16,O=C(O)Cc1ccc(-c2ccccc2)cc1,inactive
17,O=C(NCC(O)CO)c1c(I)c(C(=O)NCC(O)CO)c(I)c(N(CCO)C(=O)CO)c1I (stereo not given),inactive
18,N#CC1(c2ccc(F)cc2)CCC(=O)CC1,inactive

# Reference: PubChem BioAssay (NCATS)
